Source: the supplement of paper PMC10849652
About 7,900 targets were measured; listed, in parts, are those with a hit and a random draw of the rest. About 0.6% of all pairs of compound and target were hits. Values without a mark were called inactive.

Legend:
Assay in all cases: log2 fold change, soluble protein after heating vs DMSO (PISA); higher = thermal stabilisation; K562 cells, 10 uM, 30 min; active = over 0.2 and 3.5 SD of the protein, either way, in both replicates (recomputed)
[1] = compound: C1COCCN1CCN2C3=CC=CC=C3N=C2NC(=O)C4=CC(=CC=C4)[N+](=O)[O-] [IRAK-1-4 Inhibitor I]
In short: (§1)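 Aliquots of K562 cells (2×10^6 cells/mL) treated with 10 μM compound for 30 min were heated for 3 min over 48°C-58°C. After pooling and extraction in PBS with 0.5% NP-40 at 4°C, soluble protein from a 21,000xg, 90 min spin was quantified by TMTpro 16plex LC-MS/MS with channel sums equalised. Thermal stability is expressed against control samples, from duplicates, as a log2 fold change.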

[2] = compound: C=CC(=O)N1CCC[C@@H](n2nc(-c3ccc(Oc4ccccc4)cc3)c3c(N)ncnc32)C1 [ibrutinib]
In short: as §1

[3] = compound: CC(=O)c1cnc2ccc(-c3cc(Cl)c(O)c(Cl)c3)nc2c1N[C@H]1CC[C@H](CN(C)C)CC1
In short: as §1

[4] = compound: CC(C)(C)Cn1c(N)nc2ccc(-c3[nH]c(C(C)(C)C)nc3-c3ccc(F)cc3)nc21 [ralimetinib]
In short: as §1

[5] = compound: CC(C)(O)CC(=O)NCCn1ccc2ncnc(Nc3ccc(Oc4cccc(C(F)(F)F)c4)c(Cl)c3)c21
In short: as §1

[6] = compound: CC(C)C1=C2N=C(C=C(N2N=C1)NCC3=CC=CC=C3)NCCCCCCN
In short: as §1

[7] = compound: CC(C)C[C@@H](C=O)NC(=O)[C@H](CC(C)C)NC(=O)[C@H](CC(C)C)NC(=O)OCc1ccccc1
In short: as §1

[8] = compound: CC(C)N(C[C@H]1O[C@@H](n2cnc3c(N)ncnc32)[C@H](O)[C@@H]1O)[C@H]1C[C@@H](CCc2nc3cc(C(C)(C)C)ccc3[nH]2)C1 [pinometostat]
In short: as §1

[9] = compound: CC1=C(C(CC(=O)N1)C2=CC=C(C=C2)C(F)(F)F)C(=O)NC3=C(C=C4C(=C3)C=NN4)F
In short: as §1

[10] = compound: CC1=C(C2=C(C=C1)C(=O)C3=CC=CC=C3N2CCCN)C
In short: as §1

Sequence of UniProt Q68DH5 (Q68DH5 whole entry, looked up): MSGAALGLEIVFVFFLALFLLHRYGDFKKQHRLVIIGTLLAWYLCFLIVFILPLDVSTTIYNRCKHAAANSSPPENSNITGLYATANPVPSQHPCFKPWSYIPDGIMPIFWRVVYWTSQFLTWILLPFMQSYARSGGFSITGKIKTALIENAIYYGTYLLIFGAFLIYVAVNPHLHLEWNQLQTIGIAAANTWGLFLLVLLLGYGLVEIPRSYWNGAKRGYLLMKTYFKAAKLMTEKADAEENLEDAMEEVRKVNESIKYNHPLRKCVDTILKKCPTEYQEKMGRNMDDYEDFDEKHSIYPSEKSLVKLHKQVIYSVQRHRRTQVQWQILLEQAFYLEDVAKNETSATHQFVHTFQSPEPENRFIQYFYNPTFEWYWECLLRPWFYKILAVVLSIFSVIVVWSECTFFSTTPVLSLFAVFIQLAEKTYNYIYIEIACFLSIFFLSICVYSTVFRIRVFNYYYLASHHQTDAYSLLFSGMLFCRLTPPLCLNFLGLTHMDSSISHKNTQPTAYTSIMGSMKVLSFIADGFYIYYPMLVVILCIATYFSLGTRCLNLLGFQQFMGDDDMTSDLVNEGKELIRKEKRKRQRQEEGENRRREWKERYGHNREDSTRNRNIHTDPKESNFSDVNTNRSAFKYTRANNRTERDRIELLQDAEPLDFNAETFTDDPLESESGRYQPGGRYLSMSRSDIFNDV
Sequence of UniProt Q16891 (Q16891 whole entry, looked up): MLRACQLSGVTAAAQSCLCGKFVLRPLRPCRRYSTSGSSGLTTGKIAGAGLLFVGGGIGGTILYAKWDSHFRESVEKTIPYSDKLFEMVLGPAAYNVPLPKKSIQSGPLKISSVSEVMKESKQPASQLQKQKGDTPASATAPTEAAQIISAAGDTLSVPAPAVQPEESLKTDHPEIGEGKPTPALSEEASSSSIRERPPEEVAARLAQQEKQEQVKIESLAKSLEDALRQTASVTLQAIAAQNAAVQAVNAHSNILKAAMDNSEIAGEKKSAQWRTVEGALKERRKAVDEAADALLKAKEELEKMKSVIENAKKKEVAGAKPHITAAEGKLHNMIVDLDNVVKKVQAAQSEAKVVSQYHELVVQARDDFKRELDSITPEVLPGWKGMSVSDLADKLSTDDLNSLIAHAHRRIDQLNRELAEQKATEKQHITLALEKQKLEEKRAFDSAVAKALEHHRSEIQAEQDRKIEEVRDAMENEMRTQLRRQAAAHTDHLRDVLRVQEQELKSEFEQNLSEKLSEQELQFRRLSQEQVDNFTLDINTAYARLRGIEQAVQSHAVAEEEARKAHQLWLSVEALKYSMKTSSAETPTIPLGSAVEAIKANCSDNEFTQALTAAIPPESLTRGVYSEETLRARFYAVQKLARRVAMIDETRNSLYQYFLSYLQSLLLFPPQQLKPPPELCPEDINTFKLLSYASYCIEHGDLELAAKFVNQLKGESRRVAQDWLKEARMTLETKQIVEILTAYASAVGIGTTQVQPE
Sequence of UniProt O95232 (O95232 whole entry, looked up): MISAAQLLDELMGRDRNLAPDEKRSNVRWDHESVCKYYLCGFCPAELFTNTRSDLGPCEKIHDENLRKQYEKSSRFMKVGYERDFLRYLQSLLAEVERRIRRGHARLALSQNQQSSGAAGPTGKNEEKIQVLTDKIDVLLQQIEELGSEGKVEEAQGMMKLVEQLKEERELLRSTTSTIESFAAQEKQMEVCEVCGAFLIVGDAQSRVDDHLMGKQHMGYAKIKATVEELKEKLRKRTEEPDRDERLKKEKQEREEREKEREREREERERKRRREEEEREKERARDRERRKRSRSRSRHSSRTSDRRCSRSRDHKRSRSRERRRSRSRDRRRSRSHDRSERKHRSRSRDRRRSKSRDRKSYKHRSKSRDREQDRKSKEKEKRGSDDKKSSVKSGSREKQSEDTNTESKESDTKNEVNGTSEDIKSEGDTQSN
Sequence of UniProt P13473 (P13473 whole entry, looked up): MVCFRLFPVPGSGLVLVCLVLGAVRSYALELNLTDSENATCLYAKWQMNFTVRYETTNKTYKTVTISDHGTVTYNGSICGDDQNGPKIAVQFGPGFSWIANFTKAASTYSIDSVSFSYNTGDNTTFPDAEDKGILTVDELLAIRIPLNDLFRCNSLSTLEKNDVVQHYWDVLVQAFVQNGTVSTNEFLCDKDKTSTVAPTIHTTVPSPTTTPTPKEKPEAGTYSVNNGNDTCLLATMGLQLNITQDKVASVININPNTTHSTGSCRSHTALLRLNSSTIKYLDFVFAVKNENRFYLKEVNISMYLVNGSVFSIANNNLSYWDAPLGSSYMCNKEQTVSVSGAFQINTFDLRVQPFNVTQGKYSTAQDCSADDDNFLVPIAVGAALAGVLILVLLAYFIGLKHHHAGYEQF
Sequence of UniProt Q9H6K1 (Q9H6K1 whole entry, looked up): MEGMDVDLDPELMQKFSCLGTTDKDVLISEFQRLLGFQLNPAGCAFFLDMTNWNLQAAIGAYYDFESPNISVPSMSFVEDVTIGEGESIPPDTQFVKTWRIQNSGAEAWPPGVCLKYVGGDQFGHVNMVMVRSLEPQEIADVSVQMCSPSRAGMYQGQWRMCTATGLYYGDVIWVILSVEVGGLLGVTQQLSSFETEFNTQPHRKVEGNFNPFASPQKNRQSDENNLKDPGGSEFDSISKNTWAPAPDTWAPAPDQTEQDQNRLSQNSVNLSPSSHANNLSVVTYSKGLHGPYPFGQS
Sequence of UniProt Q15648 (Q15648 whole entry, looked up): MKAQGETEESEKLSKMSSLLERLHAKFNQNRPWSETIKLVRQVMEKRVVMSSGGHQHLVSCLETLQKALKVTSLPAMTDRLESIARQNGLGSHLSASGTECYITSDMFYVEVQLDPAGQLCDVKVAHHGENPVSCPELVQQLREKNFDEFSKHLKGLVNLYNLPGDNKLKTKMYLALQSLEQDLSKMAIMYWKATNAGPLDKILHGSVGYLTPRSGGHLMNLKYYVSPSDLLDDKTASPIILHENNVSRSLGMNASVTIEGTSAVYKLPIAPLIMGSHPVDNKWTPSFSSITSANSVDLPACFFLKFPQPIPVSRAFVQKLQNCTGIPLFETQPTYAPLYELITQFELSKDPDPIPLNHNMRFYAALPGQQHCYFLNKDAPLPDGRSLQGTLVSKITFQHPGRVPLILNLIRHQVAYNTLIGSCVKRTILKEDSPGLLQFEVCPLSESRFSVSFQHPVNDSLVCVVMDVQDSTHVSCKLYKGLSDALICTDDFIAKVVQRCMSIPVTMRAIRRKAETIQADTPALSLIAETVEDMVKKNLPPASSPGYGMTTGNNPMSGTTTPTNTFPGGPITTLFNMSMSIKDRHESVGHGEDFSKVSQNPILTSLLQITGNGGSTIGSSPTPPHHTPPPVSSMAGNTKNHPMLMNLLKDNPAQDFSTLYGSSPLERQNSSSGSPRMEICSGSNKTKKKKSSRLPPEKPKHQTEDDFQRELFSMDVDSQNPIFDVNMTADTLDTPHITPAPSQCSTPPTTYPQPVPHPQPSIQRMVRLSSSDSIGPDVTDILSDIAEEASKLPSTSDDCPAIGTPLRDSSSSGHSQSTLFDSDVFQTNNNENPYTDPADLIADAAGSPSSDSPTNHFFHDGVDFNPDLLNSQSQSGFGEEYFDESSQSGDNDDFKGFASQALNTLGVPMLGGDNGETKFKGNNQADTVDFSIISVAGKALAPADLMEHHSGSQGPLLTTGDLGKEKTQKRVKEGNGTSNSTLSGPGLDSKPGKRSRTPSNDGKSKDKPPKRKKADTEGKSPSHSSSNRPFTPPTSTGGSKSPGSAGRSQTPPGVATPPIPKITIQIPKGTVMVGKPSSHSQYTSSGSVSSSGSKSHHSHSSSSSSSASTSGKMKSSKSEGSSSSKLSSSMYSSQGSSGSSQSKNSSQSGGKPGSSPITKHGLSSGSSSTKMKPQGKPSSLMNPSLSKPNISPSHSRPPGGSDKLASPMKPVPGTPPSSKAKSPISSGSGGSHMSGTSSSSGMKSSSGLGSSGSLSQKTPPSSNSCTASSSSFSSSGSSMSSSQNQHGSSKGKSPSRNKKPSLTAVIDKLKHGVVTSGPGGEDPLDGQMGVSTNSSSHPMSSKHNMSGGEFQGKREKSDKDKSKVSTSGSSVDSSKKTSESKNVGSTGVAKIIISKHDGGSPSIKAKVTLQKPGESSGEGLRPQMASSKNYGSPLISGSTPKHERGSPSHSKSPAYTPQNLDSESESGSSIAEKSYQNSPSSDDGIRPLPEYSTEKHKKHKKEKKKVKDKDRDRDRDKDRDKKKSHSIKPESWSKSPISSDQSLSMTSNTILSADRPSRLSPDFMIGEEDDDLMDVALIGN
Sequence of UniProt Q8WWC4 (Q8WWC4 whole entry, looked up): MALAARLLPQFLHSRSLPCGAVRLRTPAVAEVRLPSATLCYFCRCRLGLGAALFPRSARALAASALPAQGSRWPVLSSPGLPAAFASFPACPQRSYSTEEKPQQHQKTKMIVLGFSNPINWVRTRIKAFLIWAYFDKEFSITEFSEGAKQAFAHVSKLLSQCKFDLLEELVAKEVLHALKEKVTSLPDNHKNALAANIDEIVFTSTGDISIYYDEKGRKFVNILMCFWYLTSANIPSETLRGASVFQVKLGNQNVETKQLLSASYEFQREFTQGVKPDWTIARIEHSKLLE
Sequence of UniProt P01116 (P01116 whole entry, looked up): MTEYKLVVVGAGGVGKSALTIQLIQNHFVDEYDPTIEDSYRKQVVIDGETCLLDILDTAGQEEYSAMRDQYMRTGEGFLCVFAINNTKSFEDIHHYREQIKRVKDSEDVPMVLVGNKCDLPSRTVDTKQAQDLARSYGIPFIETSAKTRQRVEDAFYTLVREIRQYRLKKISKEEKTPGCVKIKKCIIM
Sequence of UniProt Q6UB28 (Q6UB28 whole entry, looked up): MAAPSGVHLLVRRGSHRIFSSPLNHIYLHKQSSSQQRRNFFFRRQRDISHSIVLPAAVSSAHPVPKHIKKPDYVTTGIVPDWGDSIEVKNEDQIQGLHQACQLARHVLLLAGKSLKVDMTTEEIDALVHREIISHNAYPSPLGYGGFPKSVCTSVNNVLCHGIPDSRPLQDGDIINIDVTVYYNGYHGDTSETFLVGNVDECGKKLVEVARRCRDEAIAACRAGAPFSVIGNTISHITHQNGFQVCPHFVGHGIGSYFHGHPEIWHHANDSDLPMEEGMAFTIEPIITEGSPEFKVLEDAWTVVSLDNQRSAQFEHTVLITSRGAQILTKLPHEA

Target	log2 fold change [1]	log2 fold change [2]	log2 fold change [3]	log2 fold change [4]	log2 fold change [5]	log2 fold change [6]	log2 fold change [7]	log2 fold change [8]	log2 fold change [9]	log2 fold change [10]
METAP1D (UniProt Q6UB28)	-0.122	0.017	0.084	0.01	-0.032	0.094	0.044	-0.003	0.073	-0.024
LUC7L3 (UniProt O95232)	-0.123	-0.037	-0.409 (active)	-0.024	0.024	-0.04	0.007	-0.023	-0.013	0.109
MED1 (UniProt Q15648)	-0.049	0.002	-0.28 (active)	0.032	-0.008	-0.106	0.033	0.189	0.019	0.027
LAMP2 (UniProt P13473)	0.063	0.042	-0.083	-0.12	-0.007	-0.033	0.004	-0.077	-0.139	0.066
LONP2 (UniProt Q86WA8)	-0.016	-0.023	-0.033	0.103	-0.135	0.004	-0.609 (active)	-0.008	-0.271	-0.009
IRAK4 (UniProt Q9NWZ3)	-0.012	0.002	0.196	-0.014	-0.092	-0.252 (active)	-0.026	0.065	0.02	-0.002
MED8 isoform 2 (UniProt Q96G25)	-0.051	0.038	-0.216	-0.013	-0.081	0.05	0.06	-0.043	0.016	–
MAIP1 (UniProt Q8WWC4)	0	-0.014	-0.004	-0.028	0.09	-0.201	-0.026	-0.042	-0.011	0.052
KDM1A isoform 2 (UniProt O60341)	-0.014	0.014	-0.123	0.175	-0.111	-0.041	0.031	0.046	0.012	-0.05
LMBRD2 (UniProt Q68DH5)	0.14	-0.034	0.034	-0.016	-0.021	-0.244 (active)	-0.093	0.037	-0.007	0.012
IMMT isoform 4 (UniProt Q16891)	0.037	-0.005	-0.015	-0.044	-0.035	-0.179	-0.013	-0.013	0.017	0.01
ILRUN (UniProt Q9H6K1)	0.031	0.044	-0.011	-0.004	-0.035	-0.148	0.027	-0.06	0.031	-0.055
KRAS isoform 2 (UniProt P01116)	0.045	-0.035	-0.07	0.02	0.101	0.099	0.241 (active)	0.014	0.001	0.072
IMMT isoform 2 (UniProt Q16891)	0.053	-0.011	0.022	0.054	0.051	0.015	-0.028	0.058	0.035	-0.106
LDLR (UniProt P01130)	0.03	-0.015	-0.106	-0.025	0.072	-0.009	0.171	-0.011	0.019	-0.058
